The nature of experiment [1]: qHTS assay for identifying genotoxic compounds that show differential cytotoxicity against isogenic chicken DT40 cell lines with known DNA damage response pathways - wild type cell line (AID 743012). Further: nearly all actives have a fitted effect of over 60% in size. An excerpt: U.S. Tox21 Program National Center for Advancing Translational Sciences [NCATS] NIH Chemical Genomics Center [NCGC] U.S. Environmental Protection Agency [EPA] National Institutes of Environmental Health Sciences [NIEHS] National Toxicology Program [NTP] U.S. Food and Drug Administration [FDA] Tox21 Assay Overview: DNA repair pathways play a critical role in cellular homeostasis by repairing DNA damage induced by endogenous processes and xenobiotics. Isogenic chicken DT40 cell lines deficient in different DNA repair pathways can be used to identify genotoxic compounds and aid in characterizing the nature of the DNA damage induced. Two DNA repair-deficient cell lines with disrupted genes, Rad54/Ku70 or Rev3, were used to screen the Tox21 10K compound library. […]
Tox21 Assay Protocol Summary: 300 DT40 wild type cells in 5 uL/well were dispensed into white, solid-bottom 1536-well plates using a Multidrop Combi (ThermoFisher Scientific, Waltham, MA) dispenser. […] After 5 uL per well of CellTiter-Glo reagent was added into each well of the assay plates, the plates were incubated for 30 min at room temperature and the luminescence intensity of the plates was measured using a ViewLux (PerkinElmer, Shelton, CT) plate reader.

A short description of experiment [2]: qHTS assay for identifying genotoxic compounds that show differential cytotoxicity against isogenic chicken DT40 cell lines with known DNA damage response pathways - Rev3 mutant cell line (AID 743014). Further: nearly all actives have a fitted effect of over 55% in size. Further: potency means the concentration at half of the fitted maximal effect.
Experiment [3] is described as follows: qHTS assay for identifying genotoxic compounds that show differential cytotoxicity against isogenic chicken DT40 cell lines with known DNA damage response pathways - Rad54/Ku70 mutant cell line (AID 743015). Further: nearly all actives have a fitted effect of over 60% in size. A general note: Quantitative high-throughput screening tests each substance at several concentrations.

The record followed here is PubChem BioAssay (Tox21).

“And” between values parts separate entries of the source, which are not always exact repeats. Identical values can stand only once. Records with an inconclusive call do not appear. A structure can be active in one record and inactive in another. The source made the active and inactive calls. The call rests on the fitted dose curve; in most records, active means well fitted curve in the direction sought with a large enough effect in the repeat runs; inconclusive means weak or mixed curves; inactive means no such curve, though single readings can be large; an effect the other way counts as inactive or inconclusive.

`CC(C)C(=O)OCC(C)(C)C(OC(=O)C(C)C)C(C)C` (stereo not drawn): the Potency result in experiment [1] and in experiment [3] was “inactive” throughout. Further, in experiment [2], the Potency entry was “inactive and 19.3 µM (active)”.
